Screens (PubChem)
Most compounds without a hit are left out; they make up all but 3.3% or so of the library.
GSIS activator: GLuc luminescence reporter in INS-1E cells, primary screen for activators of glucose-dependent secretion of insulin | INS-1E GLuc reporter insulin secretion, 2-3 h | activation, % at 16.6 µM | 370,000 tested, 0.61% active | AID 743287, 2014;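 active = lowest replicate activation of at least 40%, so every replicate reaches that level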;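 also: 0% = median of neutral control wells and 100% = median of IBMX positive control wells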
CASP6 VEID inh: human caspase-6 inhibitors, primary screen, biochemical, VEID-R110 fluorescence, single point, set 2; purified caspase-6, Z-VEID-R110 cleavage fluorescence; AID 686996, 2013; 350,000 tested, 0.53% active; P55212; inhibition, % at 12.5 µM;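 active = mean inhibition across replicates at least about 35%, with every replicate also reaching that limit, limit read from the data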;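 also: 0% = median of neutral control wells and 100% = no fluorescence left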
Target sequence (P55212 24-179 limits assumed): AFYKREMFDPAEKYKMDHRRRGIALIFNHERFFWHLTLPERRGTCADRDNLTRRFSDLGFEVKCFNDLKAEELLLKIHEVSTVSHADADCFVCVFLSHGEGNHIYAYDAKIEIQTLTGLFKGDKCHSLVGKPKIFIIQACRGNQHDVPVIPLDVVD
Target sequence (P55212 194-293 limits assumed): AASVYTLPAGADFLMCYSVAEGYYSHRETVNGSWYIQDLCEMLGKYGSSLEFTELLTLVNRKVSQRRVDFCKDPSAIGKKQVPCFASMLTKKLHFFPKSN
FGF22 binding: binders of human FGF22 protein, primary screen, FGF22 synaptogenesis inhibitor project, biophysical, thermal shift, single point | recombinant FGF22 thermal shift, SYPRO orange fluorescence; percent of sucrose octasulfate shift, DMSO zero | 340,000 tested, 1.5% active | activity (Tm shift, normalised), % at 9.99 µM | Fibroblast growth factor 22 (Homo sapiens), Q9HCT0;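 active = mean Tm shift, scaled 0 neutral to 100 positive control, at about 1.3% or above, every replicate too, limit read from the data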
ERAP1 HTS inh: human ERAP1 aminopeptidase inhibitors, primary screen, biochemical, single point, plate reader | recombinant ERAP1, Leu-AMC fluorescence, 60 min | inhibition, % at 10.7 µM | AID 652197, 2013 | 340,000 tested, 0.15% active;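 active = mean replicate inhibition of at least 30%, or all replicates individually reaching that 30% level; inactive = mean below 30% and not every replicate reaching it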;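 also: 0% = neutral control wells and 100% = L-leucinethiol positive control wells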
SIRT5 block: SIRT5 desuccinylase inhibitors, primary screen, biochemical, fluorescence imaging, single point, set 5; 330,000 tested, 1.1% active; inhibition, % at 15 µM; Purified SirT5, succinyl-peptide AMC, trypsin-coupled fluorescence; NAD-dependent protein deacylase sirtuin-5, mitochondrial (Homo sapiens), Q9NXA8; AID 652115, 2013; in the data active = inhibition above about 15%
Target sequence (Q9NXA8 whole entry, looked up): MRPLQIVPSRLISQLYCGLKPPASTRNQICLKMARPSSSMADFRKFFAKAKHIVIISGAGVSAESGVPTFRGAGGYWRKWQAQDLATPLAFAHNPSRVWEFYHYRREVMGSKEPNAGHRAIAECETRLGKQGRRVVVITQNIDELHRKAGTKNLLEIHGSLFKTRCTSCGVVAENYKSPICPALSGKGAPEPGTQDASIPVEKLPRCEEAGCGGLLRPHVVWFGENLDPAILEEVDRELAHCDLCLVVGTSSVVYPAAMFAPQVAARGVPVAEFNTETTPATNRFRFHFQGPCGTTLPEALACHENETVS
* hit, by the source's call; nt = not tested or not shown; ! = a repeat was not active.

SMILES	GSIS activator	CASP6 VEID inh	FGF22 binding	ERAP1 HTS inh	SIRT5 block
Cc1ccc(C(=O)O)cc1-c1ccc(C=C2C(=O)c3ccccc3C2=O)o1	14	37*	0	3	8
CNS(=O)(=O)c1cc(C(=O)O)ccc1OC	8	1	43*	3	-2
C=C(C)C(=O)Nc1cccc(C2=NOC3(C2)C[C@@H](C(N)=O)N(C(=O)/C=C/C=C/C)C3)c1 (some centres undefined)	nt	51*	0	0	nt
C[C@H](CO)N1C[C@H](C)[C@H](CN(C)S(=O)(=O)c2ccccc2)OCCCC[C@H](C)Oc2ccc(NS(=O)(=O)c3ccc(Cl)cc3)cc2C1=O	-22	3	0	1	15*
COc1ccc(CNC(=O)C[C@@H]2CC[C@H]3[C@@H](COc4ccc(NC(=O)C(C)C)cc4C(=O)N3C)O2)cc1	-1	-1	0	-3	-2
COc1ccc(CCN2C(=O)CSC2=S)cc1OC	19	nt	0	0	-3
Cc1c(C(C)C)c(=O)n(-c2ccc(S(=O)(=O)NCc3ccccc3)cc2)n1C	-56	-4	43*	5	3
Clc1ccc(/C=N/NC2=Nc3cccc4cccc2c34)cc1	98*	nt	nt	nt	nt
COc1ccc(Nc2nnc(-c3ccccc3)c3ccccc23)cc1C(=O)N1CCCCC1	-22	0	43*	5	2
COCCC(=O)N1CCC(Oc2ccc(C(=O)N(C)C(C)c3ccon3)cc2)CC1 (centres undefined)	-10	1	0	-4	-7
CCc1ccc(OCC(=O)NC(NC(=S)Nc2ccccc2)C(Cl)(Cl)Cl)cc1 (centres undefined)	199*	nt	nt	nt	nt
COCc1nc2ccccc2n1Cc1ccccc1C	7	0	0	-2	38*
COc1ccc(NC(=O)N(C)C[C@@H]2Oc3c(NC(=O)c4nc5ccccc5s4)cccc3C(=O)N([C@@H](C)CO)C[C@@H]2C)cc1	-14	0	0	1	1
CC(C)NC(=O)N(C)C[C@H]1Oc2cc(-c3cccnc3)ccc2S(=O)(=O)N([C@H](C)CO)C[C@@H]1C	15	0	nt	-3	-3
O=C(O)c1ccc(N2C(=O)c3cccc(Oc4ccc(Cl)cc4)c3C2=O)cc1	9	0	44*	10	3
Cc1ccc(S(=O)(=O)Nc2cccc3c2O[C@@H](CN(C)Cc2ccc(C(=O)Nc4ccccc4N)cc2)[C@H](C)CN([C@@H](C)CO)C3=O)cc1	16	nt	0	nt	-8
O=C(NC(=S)Nc1cccc2ncccc12)c1ccco1	2	4	0	-6	5
CCCc1nc(NCCCOCC)c2nnn(Cc3ccccc3)c2n1	5	-2	0	-2	17*
CO[C@@H]1CN(C)C(=O)c2cc(NC(=O)Nc3cccc(F)c3)ccc2OC[C@@H](C)N(C(=O)C2CC2)C[C@H]1C	-25	nt	nt	nt	nt
COCC(=O)Nc1ccc2c(c1)C(=O)N(C)[C@@H]1CC[C@@H](CC(=O)Nc3cn(C)nc3C)O[C@@H]1CO2	-3	nt	0	nt	nt
CC(C)NC(=O)C1=NN(c2ccccc2)C(=O)CC1	-3	-3	0	-6	-1
C[C@@H]1CN([C@@H](C)CO)C(=O)c2cc(NC(=O)CCN3CCOCC3)ccc2O[C@@H]1CN(C)S(=O)(=O)c1cn(C)cn1	30	0	0	4	7
COc1ccc(S(=O)(=O)N2CCN(C(=S)NC3CCCCC3)CC2)cc1	-7	-1	43*	-1	4
O=C(Nc1ccc2c(c1)OCO2)N1C[C@@H]2N[C@H](C1)C2c1ccc(C=Cc2ccccc2)cc1 (some centres undefined)	89*!	2	nt	0	17*!
O=C(Nc1ccccc1N1CCCC1)c1ccc(Cl)cc1Cl	7	0	0	-2	-3
SMILES	GSIS activator	CASP6 VEID inh	FGF22 binding	ERAP1 HTS inh	SIRT5 block
CSc1ccc(CN2C(=O)C(C)Sc3ccc(C(C)=O)cc32)cc1 (centres undefined)	nt	-1	0	-3	-4
CCC(C)N(C(=O)CSc1nncn1C)C1CCS(=O)(=O)C1 (centres undefined)	102*	-2	0	-1	-5
COc1ccccc1CNC(=O)C[C@H]1C[C@@H]2c3cc(NC(=O)CN(C)C)ccc3O[C@@H]2[C@@H](CO)O1	-8	-2	0	3	-1
C[C@@H]1CN([C@@H](C)CO)C(=O)c2cc(NC(=O)CCN3CCOCC3)ccc2O[C@H]1CN(C)C(=O)Nc1ccc2c(c1)OCO2	-5	1	0	1	-1
O=c1cc(-c2ccc(O)c(-c3c(O)cc(O)c4c(=O)cc(-c5ccc(O)cc5)oc34)c2)oc2cc(O)cc(O)c12	nt	3	45*	6	-4
C[C@H]1CN([C@@H](C)CO)C(=O)c2cccc(NC(=O)Nc3ccc(C(F)(F)F)cc3)c2O[C@H]1CN(C)Cc1ccc(-c2ccccc2)cc1	-33	0	0	5	2
CC(C)NC(=O)N(C)C[C@H]1Oc2ccc(NC(=O)CCCN(C)C)cc2CC(=O)N([C@@H](C)CO)C[C@@H]1C	33	nt	nt	nt	nt
CC(=O)Nc1ccc(S(=O)(=O)Oc2cccc(/C=C3\SC(N)=NC3=O)c2)cc1	8	0	43*	3	-5
CCN(C(=O)COC(=O)CNC(=O)c1ccc2ccccc2c1)C1CCS(=O)(=O)C1 (centres undefined)	-5	47*	0	2	-1
COCCCNC(=O)CSc1ccsc1[N+](=O)[O-]	-3	20	0	2	1
C[C@H]1CN([C@@H](C)CO)C(=O)c2cccc(NS(=O)(=O)c3ccccc3)c2O[C@H]1CN(C)Cc1ccc(Oc2ccccc2)cc1	-17	0	0	0	1
